# Where two headings read alike, the source gives them in different places.
# What was measured:
# [1] = tested on: MAP3K15; conditions: concentration: 1 μM,replicates: in singlicate; n = 1
# [2] = tested on: MAP3K1; conditions: concentration: 1 μM,replicates: in singlicate; n = 1
# [3] = tested on: MAP3K2; conditions: concentration: 1 μM,replicates: in singlicate; n = 1
# [4] = tested on: MAP3K3; conditions: concentration: 1 μM,replicates: in singlicate; n = 1
# [5] = tested on: MAP3K4; conditions: concentration: 1 μM,replicates: in singlicate; n = 1
# [6] = tested on: MAP4K2; conditions: concentration: 1 μM,replicates: in singlicate; n = 1
# [7] = tested on: MAP4K3; conditions: concentration: 1 μM,replicates: in singlicate; n = 1
# [8] = tested on: MAP4K4; conditions: concentration: 1 μM,replicates: in singlicate; n = 1
# [9] = tested on: MAP4K5; conditions: concentration: 1 μM,replicates: in singlicate; n = 1
# [10] = tested on: MAPKAPK2; conditions: n = 1
# [11] = tested on: MAPKAPK5; conditions: concentration: 1 μM,replicates: in singlicate; n = 1
# [12] = tested on: MARK1; conditions: concentration: 1 μM,replicates: in singlicate; n = 1
# [13] = tested on: MARK2; conditions: concentration: 1 μM,replicates: in singlicate; n = 1
# [14] = tested on: MARK3; conditions: concentration: 1 μM,replicates: in singlicate; n = 1
# [15] = tested on: MARK4; conditions: concentration: 1 μM,replicates: in singlicate; n = 1
# [16] = tested on: MAST1; conditions: concentration: 1 μM,replicates: in singlicate; n = 1
# [17] = tested on: T1, MEK1; conditions: concentration: 1 μM,replicates: in singlicate; n = 1
# T1 construct: gene MAP2K1
# [18] = tested on: T2, MEK2; conditions: concentration: 1 μM,replicates: in singlicate; n = 1
# T2 construct: gene MAP2K2
# [19] = tested on: T3, MEK3; conditions: concentration: 1 μM,replicates: in singlicate; n = 1
# T3 construct: gene MAP2K3
# [20] = tested on: T4, MEK4; conditions: concentration: 1 μM,replicates: in singlicate; n = 1
# T4 construct: gene MAP2K4
# [21] = concentration: 1 μM,replicates: in singlicate
# 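Note: KINOMEscan kinase panel screen.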
compound,measurement,setting,value
C[C@@H]1CNc2c(sc3ccc4nc(-c5ccncc5)ccc4c23)C(=O)N1,%Inh,[1],52%
same,%Inh,[2],0%
same,%Inh,[3],0%
same,%Inh,[4],5%
same,%Inh,[5],0%
same,%Inh,[6],70%
same,%Inh,[7],1%
same,%Inh,[8],0%
same,%Inh,[9],0%
same,%Inh,[10]; 1 µM,97.1%
same,%Inh,[11],100%
same,%Inh,[12],0%
same,%Inh,[13],0%
same,%Inh,[14],0%
same,%Inh,[15],0%
same,%Inh,[16],12%
same,%Inh,[17],0%
same,%Inh,[18],0%
same,%Inh,[19],13%
same,%Inh,[20],0%
Cl.c1ccc(Oc2ccc(Nc3ccnc4cc(-c5ccc(CN6CCNCC6)o5)ccc34)cc2)nc1 [GW567142],%Inh,[1],3%
same,%Inh,[2],1%
same,%Inh,[3],0%
same,%Inh,[4],0%
same,%Inh,[5],0%
same,%Inh,[6],0%
same,%Inh,[7],0%
same,%Inh,[8],0%
same,%Inh,[9],13%
same,%Inh,[10]; [21],0%
same,%Inh,[11],0%
same,%Inh,[12],0%
same,%Inh,[13],0%
same,%Inh,[14],39%
same,%Inh,[15],0%
same,%Inh,[16],0%
same,%Inh,[17],87%
same,%Inh,[18],90.9%
same,%Inh,[19],0%
same,%Inh,[20],19%
Cc1ccc2c(-c3ccnc(Nc4ccc(C(F)(F)F)cc4)n3)cnn2n1 [GW819776],%Inh,[1],10%
same,%Inh,[2],0%
same,%Inh,[3],20%
same,%Inh,[4],0%
same,%Inh,[5],0%
same,%Inh,[6],0%
same,%Inh,[7],0%
same,%Inh,[8],0%
same,%Inh,[9],0%
same,%Inh,[10]; [21],0%
same,%Inh,[11],0%
same,%Inh,[12],17%
same,%Inh,[13],0%
same,%Inh,[14],0%
same,%Inh,[15],32%
same,%Inh,[16],41%
same,%Inh,[17],32%
same,%Inh,[18],40%
same,%Inh,[19],90.7%
same,%Inh,[20],63%
Cn1ccc2ncnc(Oc3ccc(NC(=O)Nc4cnn(C(C)(C)C)c4)c(Cl)c3)c21,%Inh,[1],0%
same,%Inh,[2],7%
same,%Inh,[3],0%
same,%Inh,[4],9%
same,%Inh,[5],1%
same,%Inh,[6],4%
same,%Inh,[7],0%
same,%Inh,[8],52%
same,%Inh,[9],0%
same,%Inh,[10]; [21],7%
same,%Inh,[11],0%
same,%Inh,[12],10%
same,%Inh,[13],6%
same,%Inh,[14],0%
same,%Inh,[15],16%
same,%Inh,[16],0%
same,%Inh,[17],0%
same,%Inh,[18],15%
same,%Inh,[19],3%
same,%Inh,[20],0%
Cc1nnc(-c2ccc3occ(-c4ccc(S(C)=O)cc4)c3n2)o1 (centres unmarked),%Inh,[1],0%
same,%Inh,[2],0%
same,%Inh,[3],0%
same,%Inh,[4],0%
same,%Inh,[5],1%
same,%Inh,[6],0%
same,%Inh,[7],44%
same,%Inh,[8],0%
same,%Inh,[9],38%
same,%Inh,[10]; [21],0%
same,%Inh,[11],0%
same,%Inh,[12],0%
same,%Inh,[13],0%
same,%Inh,[14],0%
same,%Inh,[15],0%
same,%Inh,[16],0%
same,%Inh,[17],0%
same,%Inh,[18],0%
same,%Inh,[19],0%
same,%Inh,[20],0%
CN1CCN(CCCNc2nccc(-c3c(-c4ccc(F)cc4)nn4cc(C(N)=O)ccc34)n2)CC1 [GW622475],%Inh,[1],0%
same,%Inh,[2],24%
same,%Inh,[3],0%
same,%Inh,[4],0%
same,%Inh,[5],16%
same,%Inh,[6],0%
same,%Inh,[7],0%
same,%Inh,[8],65%
same,%Inh,[9],33%
same,%Inh,[10]; [21],0%
same,%Inh,[11],0%
same,%Inh,[12],9%
same,%Inh,[13],15%
same,%Inh,[14],0%
same,%Inh,[15],21%
same,%Inh,[16],0%
same,%Inh,[17],0%
same,%Inh,[18],18%
same,%Inh,[19],0%
same,%Inh,[20],12%
COc1cccc(OC)c1C(=O)Nc1cccc(-c2nn3ccccc3c2-c2ccnc(Nc3cccc(F)c3)n2)c1 [GSK361065],%Inh,[1],0%
same,%Inh,[2],0%
same,%Inh,[3],7%
same,%Inh,[4],43%
same,%Inh,[5],14%
same,%Inh,[6],5%
same,%Inh,[7],0%
same,%Inh,[8],21%
same,%Inh,[9],67%
same,%Inh,[10]; [21],11%
same,%Inh,[11],8%
same,%Inh,[12],17%
same,%Inh,[13],8%
same,%Inh,[14],7%
same,%Inh,[15],14%
same,%Inh,[16],9%
same,%Inh,[17],28%
same,%Inh,[18],41%
same,%Inh,[19],30%
same,%Inh,[20],0%
Cn1ccc2ncnc(Oc3ccc(NC(=O)Nc4ccnc(C(F)(F)F)c4)c(Cl)c3)c21,%Inh,[1],0%
same,%Inh,[2],0%
same,%Inh,[3],0%
same,%Inh,[4],6%
same,%Inh,[5],0%
same,%Inh,[6],0%
same,%Inh,[7],3%
same,%Inh,[8],0%
same,%Inh,[9],0%
same,%Inh,[10]; [21],1%
same,%Inh,[11],0%
same,%Inh,[12],0%
same,%Inh,[13],0%
same,%Inh,[14],0%
same,%Inh,[15],0%
same,%Inh,[16],0%
same,%Inh,[17],4%
same,%Inh,[18],15%
same,%Inh,[19],8%
same,%Inh,[20],0%
CCOC(=O)N1CCC(n2cnc(-c3ccc(F)cc3)c2-c2ccnc(N)n2)CC1 [SB-219952],%Inh,[1],36%
same,%Inh,[2],29%
same,%Inh,[3],6%
same,%Inh,[4],11%
same,%Inh,[5],6%
same,%Inh,[6],0%
same,%Inh,[7],0%
same,%Inh,[8],9%
same,%Inh,[9],4%
same,%Inh,[10]; [21],24%
same,%Inh,[11],13%
same,%Inh,[12],15%
same,%Inh,[13],17%
same,%Inh,[14],0%
same,%Inh,[15],28%
same,%Inh,[16],2%
same,%Inh,[17],3%
same,%Inh,[18],27%
same,%Inh,[19],45%
same,%Inh,[20],18%
C[C@@H](Oc1cc(-n2cnc3cc(-c4ccncc4)ccc32)sc1C(N)=O)c1ccccc1Cl [GSK479719],%Inh,[1],18%
same,%Inh,[2],91.9%
same,%Inh,[3],10%
same,%Inh,[4],1%
same,%Inh,[5],13%
same,%Inh,[6],24%
same,%Inh,[7],65%
same,%Inh,[8],13%
same,%Inh,[9],85%
same,%Inh,[10]; [21],0%
same,%Inh,[11],0%
same,%Inh,[12],0%
same,%Inh,[13],100%
same,%Inh,[14],1%
same,%Inh,[15],12%
same,%Inh,[16],0%
same,%Inh,[17],0%
same,%Inh,[18],0%
same,%Inh,[19],0%
same,%Inh,[20],37%
